What all share (experiment): DAPPL (digital affinity profiling via proximity ligation, sequencing); 10 mM Tris-HCl pH 7.5, 50 mM NaCl, 1 mM DTT, 4% glycerol, room temperature, 30 min; GST-TFs on glutathione beads, 16-mer random dsDNA library, 0.1% formaldehyde crosslink after washing; high values mean tight binding
One experiment concerns the target T1, FEV (Homo sapiens, UniProt Q99581 1-238).
T1 sequence: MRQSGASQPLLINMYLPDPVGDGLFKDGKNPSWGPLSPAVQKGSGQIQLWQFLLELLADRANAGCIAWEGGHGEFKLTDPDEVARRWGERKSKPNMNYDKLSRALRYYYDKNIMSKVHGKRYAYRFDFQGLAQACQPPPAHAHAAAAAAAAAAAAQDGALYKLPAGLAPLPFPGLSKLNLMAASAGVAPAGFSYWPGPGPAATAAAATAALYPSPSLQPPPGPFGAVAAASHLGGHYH
Particulars: protein: recombinant; tags: N-terminal GST; dsDNA, one strand shown. In a few lines:
(§1)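 Sequencing on an Illumina NextSeq500 followed washing, crosslinking with 0.1% formaldehyde, proximity ligation (BsaI/T4 ligase, 1 h, 37 °C) and PCR amplification of pools that had been incubated for 30 min at room temperature with 200 nmole of a random double-stranded 16-mer DNA library in Tris/NaCl/DTT/glycerol buffer. Each pool held DNA-barcoded human transcription factors, expressed in yeast as GST fusions and captured on glutathione beads, plus a tag-only sample. Binding signal is a hexamer's read frequency for a factor divided by its frequency in the tag-only sample.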

Another experiment addresses ETV5 (Homo sapiens, UniProt P41161 1-510). Particulars: protein: recombinant; tags: N-terminal GST; dsDNA, one strand shown. The method in brief:
as §1

A further experiment deals with HSF1 (Homo sapiens, UniProt Q00613 1-529). The conditions noted are these: protein: recombinant; tags: N-terminal GST; chain copies: 3; dsDNA, one strand shown. The method in brief: as §1
For a further experiment, the target named is T2, SPIC (Homo sapiens, UniProt Q8N5J4 1-248).
T2 sequence: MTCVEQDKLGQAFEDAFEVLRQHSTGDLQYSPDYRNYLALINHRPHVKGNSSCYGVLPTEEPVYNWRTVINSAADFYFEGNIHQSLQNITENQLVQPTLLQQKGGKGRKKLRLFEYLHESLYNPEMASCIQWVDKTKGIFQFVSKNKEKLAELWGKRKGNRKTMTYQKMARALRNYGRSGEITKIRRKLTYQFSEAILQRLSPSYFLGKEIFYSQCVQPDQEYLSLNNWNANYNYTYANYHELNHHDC
The conditions noted are these: protein: recombinant; tags: N-terminal GST; dsDNA, one strand shown. The method in brief:
as §1

The next experiment deals with ELF4 (Homo sapiens, UniProt Q99607 1-663). The conditions noted are these: protein: recombinant; tags: N-terminal GST; dsDNA, one strand shown. In a few lines:
as §1

Another experiment has as its target T3, ELK4 (Homo sapiens, UniProt P28324-2 1-405).
T3 sequence: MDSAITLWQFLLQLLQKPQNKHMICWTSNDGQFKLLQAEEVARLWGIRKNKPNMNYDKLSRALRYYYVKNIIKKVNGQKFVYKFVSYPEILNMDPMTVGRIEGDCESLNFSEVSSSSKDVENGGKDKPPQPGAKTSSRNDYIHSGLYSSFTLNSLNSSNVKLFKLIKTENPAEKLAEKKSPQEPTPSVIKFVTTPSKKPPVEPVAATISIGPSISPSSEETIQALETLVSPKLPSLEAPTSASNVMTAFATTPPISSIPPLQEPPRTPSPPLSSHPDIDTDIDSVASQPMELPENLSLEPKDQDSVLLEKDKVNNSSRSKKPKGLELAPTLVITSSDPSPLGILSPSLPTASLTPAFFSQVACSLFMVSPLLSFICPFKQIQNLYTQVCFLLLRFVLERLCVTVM
The conditions noted are these: protein: recombinant; tags: N-terminal GST; dsDNA, one strand shown. In a few lines:
as §1

In the next experiment the target is T4, ETV2 (Homo sapiens, UniProt O00321 1-342).
T4 sequence: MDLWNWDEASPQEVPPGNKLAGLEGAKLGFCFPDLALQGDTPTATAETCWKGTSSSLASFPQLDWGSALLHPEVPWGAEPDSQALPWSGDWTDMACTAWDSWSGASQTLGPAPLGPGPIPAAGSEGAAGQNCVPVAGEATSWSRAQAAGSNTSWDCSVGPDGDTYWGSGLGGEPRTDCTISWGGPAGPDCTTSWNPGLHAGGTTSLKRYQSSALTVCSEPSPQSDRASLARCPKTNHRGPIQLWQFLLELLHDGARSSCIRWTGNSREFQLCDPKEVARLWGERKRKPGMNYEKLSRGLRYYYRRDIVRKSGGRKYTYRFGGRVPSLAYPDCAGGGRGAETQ
Particulars: protein: recombinant; tags: N-terminal GST; dsDNA, one strand shown. The method in brief: as §1

The next experiment concerns the target T5, ELF3 (Homo sapiens, UniProt P78545 1-371).
T5 sequence: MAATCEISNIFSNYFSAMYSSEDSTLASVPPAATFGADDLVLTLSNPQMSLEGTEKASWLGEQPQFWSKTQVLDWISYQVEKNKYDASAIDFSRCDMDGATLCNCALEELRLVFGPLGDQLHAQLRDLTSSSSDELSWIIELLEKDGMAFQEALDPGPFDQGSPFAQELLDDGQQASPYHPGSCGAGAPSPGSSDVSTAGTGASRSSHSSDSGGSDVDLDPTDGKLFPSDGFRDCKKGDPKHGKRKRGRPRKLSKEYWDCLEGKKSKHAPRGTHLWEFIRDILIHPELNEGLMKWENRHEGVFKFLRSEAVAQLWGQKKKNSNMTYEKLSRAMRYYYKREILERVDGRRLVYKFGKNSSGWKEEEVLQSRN
Particulars: protein: recombinant; tags: N-terminal GST; dsDNA, one strand shown. In a few lines:
as §1

Another experiment has as its target CRX (Homo sapiens, UniProt O43186 1-299). Particulars: protein: recombinant; tags: N-terminal GST; dsDNA, one strand shown. The method in brief: as §1
A further experiment has as its target ETV1 (Homo sapiens, UniProt P50549 1-477). The conditions noted are these: protein: recombinant; tags: N-terminal GST; dsDNA, one strand shown. The method in brief: as §1
The target in the next experiment is T6, ERF (Homo sapiens, UniProt P50548 1-548).
T6 sequence: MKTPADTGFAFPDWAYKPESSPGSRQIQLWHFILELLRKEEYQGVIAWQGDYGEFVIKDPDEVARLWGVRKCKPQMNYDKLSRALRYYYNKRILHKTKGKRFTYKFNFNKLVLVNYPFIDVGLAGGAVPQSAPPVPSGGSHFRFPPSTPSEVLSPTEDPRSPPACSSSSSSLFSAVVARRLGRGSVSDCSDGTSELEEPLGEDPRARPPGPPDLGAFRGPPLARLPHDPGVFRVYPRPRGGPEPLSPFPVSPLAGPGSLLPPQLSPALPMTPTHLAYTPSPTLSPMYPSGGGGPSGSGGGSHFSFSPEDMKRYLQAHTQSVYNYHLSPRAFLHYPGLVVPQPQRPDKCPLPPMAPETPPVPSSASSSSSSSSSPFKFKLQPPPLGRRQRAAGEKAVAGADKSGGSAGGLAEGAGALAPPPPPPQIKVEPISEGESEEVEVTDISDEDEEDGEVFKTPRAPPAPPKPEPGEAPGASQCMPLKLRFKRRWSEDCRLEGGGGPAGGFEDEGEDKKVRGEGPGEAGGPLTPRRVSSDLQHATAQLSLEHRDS
Particulars: protein: recombinant; tags: N-terminal GST; dsDNA, one strand shown. In a few lines:
as §1

A further experiment has as its target T7, ETV3L (Homo sapiens, UniProt Q6ZN32 1-361).
T7 sequence: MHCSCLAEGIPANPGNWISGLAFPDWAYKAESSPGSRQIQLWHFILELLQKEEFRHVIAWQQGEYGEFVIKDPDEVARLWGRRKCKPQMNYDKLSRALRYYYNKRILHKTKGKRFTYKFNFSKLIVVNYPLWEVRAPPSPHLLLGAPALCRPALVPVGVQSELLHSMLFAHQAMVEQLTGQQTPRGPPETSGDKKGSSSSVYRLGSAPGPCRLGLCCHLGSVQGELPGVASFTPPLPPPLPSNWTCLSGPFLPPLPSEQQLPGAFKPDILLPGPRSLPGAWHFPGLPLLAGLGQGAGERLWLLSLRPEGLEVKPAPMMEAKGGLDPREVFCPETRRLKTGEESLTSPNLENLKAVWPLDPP
Particulars: protein: recombinant; tags: N-terminal GST; dsDNA, one strand shown. The method in brief:
as §1

For the next experiment, the target named is T8, ETS2 (Homo sapiens, UniProt P15036 1-469).
T8 sequence: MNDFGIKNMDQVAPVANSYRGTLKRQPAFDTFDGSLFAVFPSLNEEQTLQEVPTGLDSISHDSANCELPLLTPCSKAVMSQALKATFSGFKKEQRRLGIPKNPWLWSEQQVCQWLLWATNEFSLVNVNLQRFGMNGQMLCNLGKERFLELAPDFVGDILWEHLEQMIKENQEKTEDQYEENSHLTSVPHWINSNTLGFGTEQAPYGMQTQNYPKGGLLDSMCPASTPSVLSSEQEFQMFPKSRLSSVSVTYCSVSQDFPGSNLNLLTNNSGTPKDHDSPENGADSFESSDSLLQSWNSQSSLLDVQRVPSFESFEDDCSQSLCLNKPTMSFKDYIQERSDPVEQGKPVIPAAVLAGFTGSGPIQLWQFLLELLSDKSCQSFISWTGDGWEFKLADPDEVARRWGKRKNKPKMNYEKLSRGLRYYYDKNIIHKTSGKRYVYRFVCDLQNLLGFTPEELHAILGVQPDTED
Particulars: protein: recombinant; tags: N-terminal GST; dsDNA, one strand shown. In a few lines: as §1

In another experiment the target is T9, SPDEF (Homo sapiens, UniProt O95238 1-335).
T9 sequence: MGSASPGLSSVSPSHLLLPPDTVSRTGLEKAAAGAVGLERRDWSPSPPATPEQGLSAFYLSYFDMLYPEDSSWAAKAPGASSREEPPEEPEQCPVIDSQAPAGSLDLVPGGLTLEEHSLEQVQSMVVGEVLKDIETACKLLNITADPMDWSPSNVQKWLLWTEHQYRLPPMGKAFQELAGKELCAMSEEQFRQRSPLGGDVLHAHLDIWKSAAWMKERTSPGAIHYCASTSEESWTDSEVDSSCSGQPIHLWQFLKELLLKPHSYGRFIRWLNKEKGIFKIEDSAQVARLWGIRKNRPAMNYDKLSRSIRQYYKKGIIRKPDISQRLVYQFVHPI
The conditions noted are these: protein: recombinant; tags: N-terminal GST; dsDNA, one strand shown. In a few lines: as §1

A further experiment addresses T10, ETV7 (Homo sapiens, UniProt Q9Y603 1-341).
T10 sequence: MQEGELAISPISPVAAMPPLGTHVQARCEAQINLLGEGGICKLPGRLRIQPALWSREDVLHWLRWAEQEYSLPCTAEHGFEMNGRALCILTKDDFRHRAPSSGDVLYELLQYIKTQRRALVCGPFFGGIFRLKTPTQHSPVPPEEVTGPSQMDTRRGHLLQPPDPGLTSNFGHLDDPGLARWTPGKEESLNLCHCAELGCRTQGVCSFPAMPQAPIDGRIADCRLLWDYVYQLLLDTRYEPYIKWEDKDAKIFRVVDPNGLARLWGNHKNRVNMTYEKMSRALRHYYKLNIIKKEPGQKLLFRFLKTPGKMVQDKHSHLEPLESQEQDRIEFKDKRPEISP
The conditions noted are these: protein: recombinant; tags: N-terminal GST; dsDNA, one strand shown. In a few lines:
as §1

In a further experiment the target is T11, ELF5 (Homo sapiens, UniProt Q9UKW6-2 1-255).
T11 sequence: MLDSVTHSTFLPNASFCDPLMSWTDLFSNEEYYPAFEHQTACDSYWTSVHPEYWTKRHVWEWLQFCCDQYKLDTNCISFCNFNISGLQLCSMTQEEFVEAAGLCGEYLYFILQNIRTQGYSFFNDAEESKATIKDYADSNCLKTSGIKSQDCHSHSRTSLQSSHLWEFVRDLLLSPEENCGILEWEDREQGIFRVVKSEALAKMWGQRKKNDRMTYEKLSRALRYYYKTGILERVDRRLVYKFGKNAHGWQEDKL
The conditions noted are these: protein: recombinant; tags: N-terminal GST; dsDNA, one strand shown. In a few lines:
as §1

In another experiment the target is T12, ETV3 (Homo sapiens, UniProt P41162-2 1-143).
T12 sequence: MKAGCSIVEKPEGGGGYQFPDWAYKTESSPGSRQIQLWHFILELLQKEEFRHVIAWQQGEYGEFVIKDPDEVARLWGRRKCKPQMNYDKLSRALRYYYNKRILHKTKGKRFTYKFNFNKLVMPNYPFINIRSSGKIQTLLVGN
The conditions noted are these: protein: recombinant; tags: N-terminal GST; dsDNA, one strand shown. The method in brief:
as §1

The target of a further experiment is ETV6 (Homo sapiens, UniProt P41212 1-452). The conditions noted are these: protein: recombinant; tags: N-terminal GST; dsDNA, one strand shown. In a few lines:
as §1

For one sequence, binding signal results are on record in publication PMC7862700, “An all-to-all approach to the identification of sequence-specific readers for epigenetic DNA modifications on cytosine”.

CRX, sequence (O43186 whole entry): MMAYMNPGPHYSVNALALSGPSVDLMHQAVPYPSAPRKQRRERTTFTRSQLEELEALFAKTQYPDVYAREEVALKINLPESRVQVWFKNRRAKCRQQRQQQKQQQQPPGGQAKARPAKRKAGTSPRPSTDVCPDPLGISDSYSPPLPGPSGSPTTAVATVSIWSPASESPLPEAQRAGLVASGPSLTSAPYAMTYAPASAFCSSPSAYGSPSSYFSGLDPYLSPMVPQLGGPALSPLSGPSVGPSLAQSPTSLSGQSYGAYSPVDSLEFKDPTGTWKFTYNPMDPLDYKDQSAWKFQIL
ETV6, sequence (P41212 whole entry): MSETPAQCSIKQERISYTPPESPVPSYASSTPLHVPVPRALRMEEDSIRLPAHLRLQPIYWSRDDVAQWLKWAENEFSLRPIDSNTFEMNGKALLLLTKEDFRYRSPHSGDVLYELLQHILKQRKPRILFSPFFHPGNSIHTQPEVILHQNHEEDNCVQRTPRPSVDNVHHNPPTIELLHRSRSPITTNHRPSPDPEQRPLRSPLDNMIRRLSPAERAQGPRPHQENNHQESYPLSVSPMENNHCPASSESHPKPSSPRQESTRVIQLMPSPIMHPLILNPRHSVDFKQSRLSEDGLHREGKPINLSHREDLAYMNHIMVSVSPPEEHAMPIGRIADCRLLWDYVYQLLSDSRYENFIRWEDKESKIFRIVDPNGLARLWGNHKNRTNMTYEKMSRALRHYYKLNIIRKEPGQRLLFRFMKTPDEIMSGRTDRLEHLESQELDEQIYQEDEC
ELF4, sequence (Q99607 whole entry): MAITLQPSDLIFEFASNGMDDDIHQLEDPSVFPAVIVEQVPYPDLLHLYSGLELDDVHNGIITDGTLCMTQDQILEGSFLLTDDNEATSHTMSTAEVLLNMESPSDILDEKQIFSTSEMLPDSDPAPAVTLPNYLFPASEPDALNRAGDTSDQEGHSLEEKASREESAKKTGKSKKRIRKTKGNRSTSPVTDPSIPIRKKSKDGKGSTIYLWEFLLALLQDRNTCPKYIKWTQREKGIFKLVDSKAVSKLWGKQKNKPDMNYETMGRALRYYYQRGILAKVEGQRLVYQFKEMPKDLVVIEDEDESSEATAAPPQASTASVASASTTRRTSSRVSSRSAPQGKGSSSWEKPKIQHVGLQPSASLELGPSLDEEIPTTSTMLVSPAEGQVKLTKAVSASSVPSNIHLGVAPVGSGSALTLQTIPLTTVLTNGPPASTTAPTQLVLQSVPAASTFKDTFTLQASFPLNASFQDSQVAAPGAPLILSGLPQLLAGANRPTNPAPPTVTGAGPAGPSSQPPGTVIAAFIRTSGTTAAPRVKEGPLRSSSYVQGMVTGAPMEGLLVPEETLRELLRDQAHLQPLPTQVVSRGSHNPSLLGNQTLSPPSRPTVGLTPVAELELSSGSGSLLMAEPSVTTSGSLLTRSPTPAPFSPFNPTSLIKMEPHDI
HSF1, sequence (Q00613 whole entry): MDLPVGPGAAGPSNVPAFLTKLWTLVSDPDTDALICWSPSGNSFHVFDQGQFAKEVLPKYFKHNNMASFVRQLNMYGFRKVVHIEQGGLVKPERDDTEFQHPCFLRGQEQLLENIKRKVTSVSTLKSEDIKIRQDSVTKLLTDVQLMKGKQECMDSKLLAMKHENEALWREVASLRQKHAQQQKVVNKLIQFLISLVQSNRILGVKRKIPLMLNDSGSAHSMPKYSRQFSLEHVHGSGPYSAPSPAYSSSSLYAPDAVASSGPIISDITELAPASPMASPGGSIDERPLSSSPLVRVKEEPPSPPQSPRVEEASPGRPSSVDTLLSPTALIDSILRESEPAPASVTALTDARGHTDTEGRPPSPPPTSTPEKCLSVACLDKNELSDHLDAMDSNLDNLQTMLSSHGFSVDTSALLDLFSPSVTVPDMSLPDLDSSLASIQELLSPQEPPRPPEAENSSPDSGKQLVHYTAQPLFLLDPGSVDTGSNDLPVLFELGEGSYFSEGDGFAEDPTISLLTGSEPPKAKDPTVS
ETV1, sequence (P50549 whole entry): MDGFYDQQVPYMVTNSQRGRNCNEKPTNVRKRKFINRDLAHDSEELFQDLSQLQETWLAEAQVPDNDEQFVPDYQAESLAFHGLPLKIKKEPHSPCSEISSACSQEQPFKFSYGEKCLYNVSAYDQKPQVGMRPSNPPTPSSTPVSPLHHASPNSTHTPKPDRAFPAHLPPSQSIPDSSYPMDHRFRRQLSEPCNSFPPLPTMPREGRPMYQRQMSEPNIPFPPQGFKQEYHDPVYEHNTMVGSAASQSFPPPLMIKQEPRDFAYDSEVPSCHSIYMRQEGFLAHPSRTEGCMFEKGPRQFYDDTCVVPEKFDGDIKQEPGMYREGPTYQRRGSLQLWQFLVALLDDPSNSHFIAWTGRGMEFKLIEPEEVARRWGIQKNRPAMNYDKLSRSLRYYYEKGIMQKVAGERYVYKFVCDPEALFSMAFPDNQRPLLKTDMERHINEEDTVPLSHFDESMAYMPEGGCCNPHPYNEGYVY
ETV5, sequence (P41161 whole entry): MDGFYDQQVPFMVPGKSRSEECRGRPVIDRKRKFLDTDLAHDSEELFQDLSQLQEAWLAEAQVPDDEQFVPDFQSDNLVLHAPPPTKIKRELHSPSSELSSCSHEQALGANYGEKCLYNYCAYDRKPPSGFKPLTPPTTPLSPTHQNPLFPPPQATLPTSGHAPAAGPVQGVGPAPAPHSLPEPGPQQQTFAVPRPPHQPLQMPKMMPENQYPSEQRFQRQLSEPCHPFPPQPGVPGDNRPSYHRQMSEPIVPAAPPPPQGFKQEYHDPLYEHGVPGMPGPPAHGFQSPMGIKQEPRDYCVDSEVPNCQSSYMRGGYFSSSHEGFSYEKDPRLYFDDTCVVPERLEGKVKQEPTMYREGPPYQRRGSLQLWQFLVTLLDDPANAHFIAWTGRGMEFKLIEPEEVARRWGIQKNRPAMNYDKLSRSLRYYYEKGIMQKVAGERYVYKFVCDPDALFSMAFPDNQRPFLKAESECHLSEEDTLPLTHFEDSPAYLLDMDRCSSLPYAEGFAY

Regarding AACAAT, the binding signal with FEV is 1.29 fold enrichment (6-mer frequency, TF over GST control); in the experiment with ETV5 it was 1.29 fold enrichment (6-mer frequency, TF over GST control); with HSF1, 1.48 fold enrichment (6-mer frequency, TF over GST control); with SPIC, 1.26 fold enrichment (6-mer frequency, TF over GST control); with ELF4, 1.32 fold enrichment (6-mer frequency, TF over GST control); in the experiment with ELK4, 1.27 fold enrichment (6-mer frequency, TF over GST control). The binding signal was 1.31 fold enrichment (6-mer frequency, TF over GST control) with ETV2; 1.56 fold enrichment (6-mer frequency, TF over GST control) in the experiment with ELF3; 1.24 fold enrichment (6-mer frequency, TF over GST control) with CRX; 1.36 fold enrichment (6-mer frequency, TF over GST control) in the experiment with ETV1; 1.31 fold enrichment (6-mer frequency, TF over GST control) with ERF; 1.26 fold enrichment (6-mer frequency, TF over GST control) with ETV3L. In addition, the binding signal was 1.27 fold enrichment (6-mer frequency, TF over GST control) with ETS2; 1.2 fold enrichment (6-mer frequency, TF over GST control) in the experiment with SPDEF; 1.24 fold enrichment (6-mer frequency, TF over GST control) with ETV7; 1.36 fold enrichment (6-mer frequency, TF over GST control) with ELF5; 1.32 fold enrichment (6-mer frequency, TF over GST control) in the experiment with ETV3; 1.31 fold enrichment (6-mer frequency, TF over GST control) with ETV6.
